This is part of a sample that, as a whole, favours compounds with a hit. Of some 79,000 tested, about 15% had one in any assay. A number with no mark means an inactive call. Activity calls are given as the source filed them. Cut-off read from the data, not from the text of the source: active = growth inhibition above about 70%; inactive = the rest.
Key:
[1] = NCI Yeast Anticancer Drug Screen. Data for the rad50 strain (AID 155);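 note: 0% = growth of vehicle-only cultures of the same strain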; conditions: S. cerevisiae rad50 strain growth inhibition, stronger effect = higher value
In short: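 Inhibition values express reduced yeast growth in compound-treated cultures relative to vehicle-treated controls.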

[2] = NCI Yeast Anticancer Drug Screen. Data for the mec2-1 strain (AID 157); conditions: S. cerevisiae mec2-1 strain, stronger effect = higher value
In short: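 Growth inhibition is read against vehicle-treated controls after compound exposure of the mec2-1 yeast strain, which is defective in DNA damage repair or cell cycle control.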

[3] = NCI Yeast Anticancer Drug Screen. Data for the sgs1 mgt1 strain (AID 161);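 note: 0% = growth of cultures given vehicle only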; conditions: S. cerevisiae sgs1 mgt1 strain, stronger effect = higher value
In short: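 Compounds are added to genetically altered yeast, and growth is compared with cultures given vehicle alone to give percent inhibition.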

[4] = NCI Yeast Anticancer Drug Screen. Data for the cln2 rad14 strain (AID 165);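 note: 0% = growth equal to vehicle treated cultures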; conditions: S. cerevisiae cln2 rad14 strain, stronger effect = higher value
In short: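 Growth inhibition, relative to vehicle-treated controls, is the read-out. The test organism is a yeast strain with defined genetic alterations, cln2 rad14.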

[5] = NCI Yeast Anticancer Drug Screen. Data for the bub3 strain (AID 167); conditions: S. cerevisiae bub3 mutant strain, stronger effect = higher value
In short: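 Steps: expose the mutant yeast strain to compound; grow alongside vehicle-treated cultures; measure growth; express inhibition against the vehicle cultures.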

[6] = NCI Yeast Anticancer Drug Screen. Data for the mlh1 rad18 strain (AID 175); conditions: S. cerevisiae mlh1 rad18 strain growth inhibition, stronger effect = higher value
In short: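 Cells of a genetically altered yeast strain, deficient in DNA damage repair, were treated with compound. Their growth was then compared with that of vehicle-treated cultures to give inhibition.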

[7] = at 5.0 µM (retest, dose inferred, filed as 0.5)
[8] = at 50.0 µM (retest, dose inferred, filed as 5.0)

| Structure (SMILES) | growth inhibition [1, 7] | growth inhibition [1, 8] | growth inhibition ([1]; at 50.0 µM) | growth inhibition [2, 7] | growth inhibition [2, 8] | growth inhibition ([2]; at 50.0 µM) | growth inhibition [3, 7] | growth inhibition [3, 8] | growth inhibition ([3]; at 50.0 µM) | growth inhibition [4, 7] | growth inhibition [4, 8] | growth inhibition ([4]; at 50.0 µM) | growth inhibition [5, 7] | growth inhibition [5, 8] | growth inhibition ([5]; at 50.0 µM) | growth inhibition [6, 7] | growth inhibition [6, 8] | growth inhibition ([6]; at 50.0 µM) |
| --- | --- | --- | --- | --- | --- | --- | --- | --- | --- | --- | --- | --- | --- | --- | --- | --- | --- | --- |
| BrC1(c2ccccc2)C[n+]2c(-c3ccccc3)cc(-c3ccccc3)cc2-c2ccccc21 (stereo not given) | 95% (active) | 99% (active) | 89.8% (active) | 96% (active) | 99% (active) | 91.5% (active) | 97% (active) | 98% (active) | 91.2% (active) | 95% (active) | 99% (active) | 91.2% (active) | 37% | 98% (active) | 89.4% (active) | 97% (active) | 99% (active) | 91% (active) |
| O=C(O)C1(Cc2ccc3c(c2)CCC3)Cc2cc3c(cc2C1)CCC3 | 2% | 2% | 82.8% (active) | -7% | -7% | 86.1% (active) | -1% | -1% | 77.8% (active) | -1% | -1% | 82% (active) | -11% | -11% | 82.2% (active) | 14% | 14% | 80.1% (active) |
| O=C1/C(=C/c2cccc(Br)c2)CCc2ccccc21 | 1% | 26% | 66.3% | 8% | 49% | 18.4% | 13% | 58% | 61.4% | -5% | 16% | 22.4% | 44% | 82% (active) | 74.6% (active) | 13% | 64% | 65.8% |
| CCC(C)COC(=O)c1ccc([N+](=O)[O-])cc1 (stereo not given) | -4% | 10% | 50% | -4% | 2% | 16.4% | -1% | 7% | 72.8% (active) | -3% | -9% | -2.15% | -6% | -6% | 80.2% (active) | -4% | 5% | 89.3% (active) |
| O=C(c1ccccc1)C(Cl)c1ccccc1 (stereo not given) | 9% | 99% (active) | 91.6% (active) | -12% | 99% (active) | 95.2% (active) | 1% | 97% (active) | 97.5% (active) | 0% | 41% | 44% | 51% | 99% (active) | 94% (active) | 0% | 99% (active) | 95.2% (active) |
| O=C(Nc1ccc(F)c(Cl)c1)Oc1ccc(Br)cc1Br | 10% | 52% | 38.1% | 5% | 50% | 56.8% | -2% | 66% | 65.8% | -5% | 6% | 11.3% | -2% | 11% | 15.5% | -3% | 80% (active) | 89.5% (active) |
| Cc1cccc[c]1[Sn]([Cl])([O][Sn]([Cl])([c]1ccccc1C)[c]1ccccc1C)[c]1ccccc1C | 61% | 97% (active) | 88.3% (active) | 46% | 98% (active) | 90.8% (active) | 40% | 98% (active) | 89% (active) | 20% | 96% (active) | 88.3% (active) | 42% | 98% (active) | 88.2% (active) | 85% (active) | 96% (active) | 89.5% (active) |
| CC(=O)SC(C[N+](=O)[O-])c1ccc2c(c1)OCO2 (stereo not given) | 55% | 91% (active) | 91% (active) | 69% | 100% (active) | 93% (active) | 53% | 99% (active) | 93.5% (active) | 44% | 57% | 91.3% (active) | 63% | 96% (active) | 92.5% (active) | 59% | 97% (active) | 90.3% (active) |
| COC1/C=C/OC2(C)Oc3c(C)c(O)c4c(c3C2=O)C(=O)c2cnc(nc2C4=O)/C(C)=C\C=C\C(C)C(O)C(C)C(O)C(C)C(OC(C)=O)C1C (stereo not given) | 10% | 97% (active) | 53.9% | 17% | 99% (active) | 55.2% | 9% | 99% (active) | 42.2% | 36% | 97% (active) | 56.1% | 23% | 98% (active) | 48.9% | 20% | 98% (active) | 50.9% |
| CC(=O)Nc1cccc(Oc2ccc(Br)cc2[N+](=O)[O-])c1 | -3% | 66% | 58.5% | 1% | 78% (active) | 10% | 9% | 94% (active) | 83.1% (active) | 0% | 47% | 24.7% | -1% | 63% | 42.6% | 20% | 89% (active) | 70.5% (active) |
| CS(=O)(=O)c1ccc(C[N+]23CN4CN(CN(C4)C2)C3)cc1 | -9% | -2% | -8.25% | 0% | 13% | 14.7% | -20% | -5% | -0.8% | -8% | -4% | 43.4% | -4% | 6% | -4.75% | -9% | -4% | 1.85% |
| Clc1ccccc1/C=C/c1ccnc2ccccc12 | 1% | 99% (active) | 97.7% (active) | 17% | 99% (active) | 97.8% (active) | 14% | 99% (active) | 97.9% (active) | -19% | 98% (active) | 96.8% (active) | -3% | 99% (active) | 97.9% (active) | -5% | 99% (active) | 98.2% (active) |
| Oc1[nH]c2ccccc2c1N=NC(=S)NCc1ccccn1 | 9% | 99% (active) | 77.4% (active) | 2% | 99% (active) | 86.3% (active) | 22% | 98% (active) | 90.9% (active) | 31% | 99% (active) | 90.5% (active) | 3% | 99% (active) | 90.8% (active) | 26% | 99% (active) | 91.8% (active) |
| O=S(=O)(Nc1ccc2ccc3cccc4ccc1c2c34)c1ccccc1 | 7% | 25% | 57.6% | 3% | 12% | 34.9% | 6% | 45% | 62.2% | -8% | -7% | 17.6% | -4% | 19% | 56.9% | 6% | 55% | 71.2% (active) |
| CCOC(=O)CC1C(=O)N(c2nc(-c3ccc(Br)cc3)cs2)N=C1C (stereo not given) | 2% | 2% | 43.5% | 2% | 37% | 23.1% | 3% | 7% | 60.7% | -2% | -9% | 32.3% | -23% | -8% | 4.05% | 2% | -19% | 75.8% (active) |
| O=C(NC(OCc1ccccc1)(C(F)(F)F)C(F)(F)F)OCc1ccccc1 | -14% | 98% (active) | 96% (active) | -5% | 92% (active) | 91% (active) | -9% | 98% (active) | 93.7% (active) | 11% | 96% (active) | 94.8% (active) | 13% | 95% (active) | 94.5% (active) | 2% | 98% (active) | 96.5% (active) |
| C/C=C/C(=O)N1c2ccccc2CC1c1c(C)[nH]c2ccccc12 (stereo not given) | 7% | 90% (active) | 94.3% (active) | 3% | 96% (active) | 94.8% (active) | 3% | 95% (active) | 94.3% (active) | 2% | 86% (active) | 96% (active) | 6% | 86% (active) | 95.5% (active) | 22% | 96% (active) | 96.6% (active) |
| COc1ccccc1C(=O)[O][Sn]([c]1ccccc1)([c]1ccccc1)[c]1ccccc1 | 100% (active) | 99% (active) | 99.2% (active) | 100% (active) | 100% (active) | 99.3% (active) | 99% (active) | 99% (active) | 99.3% (active) | 99% (active) | 99% (active) | 89.3% (active) | 100% (active) | 99% (active) | 99% (active) | 99% (active) | 99% (active) | 98.7% (active) |
| Cc1cc(Cc2ccc(Cl)cc2)ccc1O | 0% | 99% (active) | 56.4% | -8% | 99% (active) | 46.1% | 2% | 99% (active) | 99.2% (active) | -13% | 99% (active) | 51.9% | -19% | 99% (active) | 56.4% | 6% | 99% (active) | 47.9% |
| Cc1ccc(O)cc1CCCCO | 2% | -4% | -7.45% | 0% | -1% | -2.1% | -1% | -2% | -3.55% | -2% | 7% | 74.6% (active) | -11% | 0% | -5.95% | 0% | -2% | -3.45% |

Reference: PubChem BioAssay (NCI)
